Compound activity: PubChem BioAssay, National Center for Advancing Translational Sciences (NCATS)
A selection: hits, their analogues and other compounds. The true share with any hit is near 0.92%.
L3MBTL1 inh: blocks human L3MBTL1 | Q9Y468 | AlphaScreen L3MBTL1–H3K9me1 peptide binding | Potency, µM (titrated, usually from 57.1 µM), hits mostly inhibitors | 0.66% of 230,000 active | AID 485360; note: nearly all actives have a fitted effect of over 60% in size
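L3MBTL1 (50 nM) pre-complexed 30 min with biotinylated H3(1-15)K9me1 peptide (75 nM), then compounds added for 30 min at room temperature; AlphaScreen streptavidin donor/nickel chelate acceptor beads (10 ug/mL final) read after 30 min dark incubation.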
APEX1 inh: APE1 (human) endonuclease inhibition; P27695; recombinant APE1, TAMRA/BHQ-2 abasic DNA cleavage fluorescence; Potency, µM (top dose mostly 65.8 µM), hits mostly inhibitors; 0.35% of 350,000 active; note: nearly all actives have a fitted effect of over 55% in size
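Endonuclease cleavage of a quenched abasic-site DNA duplex (50 nM) by APE1 (0.75 nM) was tracked by TAMRA dequenching. Compounds were preincubated with enzyme 15 min at room temperature; data normalized to buffer-only and DMSO wells plus NSC13755 control.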
BLM helicase inh-1: inhibitors of human Bloom syndrome helicase BLM; recombinant BLM DNA unwinding, fluorescence dequenching; 0.2% of 350,000 active; AID 2528; Potency, µM (series often up to 56.1 µM), usual class: inhibitors; note: nearly all actives have a fitted effect of over 35% in size
WRN helicase inh-1: inhibitors of human WRN helicase. Q14191. WRN helicase unwinding, fluorescent forked duplex, kinetic. Potency, µM (doses to about 114 µM), most hits filed as inhibitors. 0.46% of 360,000 active. AID 651768; note: nearly all actives have a fitted effect of over 55% in size
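Primary qHTS, 1536-well format. 20 nM WRN + compound, 15 min RT; start with 100 nM forked fluorophore/quencher duplex, 2 mM ATP (final); kinetic read ex 525/em 598 nm.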
RECQ1 inh: RECQ1 (human) helicase inhibition | P46063 | RECQ1 DNA unwinding, red fluorescence kinetic read | Potency, µM (top dose mostly 57.3 µM), usual class: inhibitors | 0.54% of 240,000 active; note: nearly all actives have a fitted effect of over 30% in size
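RECQ1T1 50 nM; forked duplex (20 bp + 30-nt ss tails) 200 nM, ATP 2 mM final; pH 8.0, 2 mM MgCl2, 2.5 ug/ml poly(dI-dC); 15 min compound preincubation; discontinuous kinetic read over 2 h at RT.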
WRN helicase inh-2: WRN helicase inhibition, cherry-pick retest; 63% of 610 active; shares compounds with WRN helicase inh-1; WRN helicase DNA unwinding, fluorescence kinetic; Potency, µM (doses to about 57.1 µM), hits mostly inhibitors; note: nearly all actives have a fitted effect of over 65% in size
TO DNA binding: binds DNA, flagged in WRN inhibitor counterscreen; shares compounds with WRN helicase inh-1; thiazole orange DNA binding displacement, fluorescence; Potency, µM (series often up to 57.1 µM), actives largely listed as inhibitors; 10% of 610 active;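 note: drop in dye fluorescence marks compound binding to DNA; nearly all actives have a fitted effect of over 60% in size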
BLM helicase inh-2: blocks human BLM helicase in WRN counterscreen. shares compounds with WRN helicase inh-1. Recombinant BLM helicase DNA unwinding, red fluorescence. Potency, µM (doses to about 57.1 µM), hits mostly inhibitors. 60% of 610 active. AID 720503; note: nearly all actives have a fitted effect of over 60% in size
Each line names hits and unclear results; the compound was inactive in the other large screens (follow-up assays come after a bar, where shown). Calls come from the whole dose curve; as a rule, active = well fitted curve in the direction sought with a large enough effect; inconclusive = small, poorly fitted or top-dose-only effect, or another doubt; inactive = no such curve, though single readings can be large; an effect the other way counts as inactive or inconclusive.

COc1c(O)c(O)c2cc(OC)c3c(OC)cc(=O)c4c5c(=O)c(OC)c(C(C)=O)c6c5c(c1CC=6C)c2c34	none (no result: L3MBTL1 inh, WRN helicase inh-1)
CN(C)c1cc(Nc2ccc(O)cc2)c([N+](=O)[O-])c2nonc12	none (no result: L3MBTL1 inh)
CCOc1ccc(/C=C/C(=O)Nc2sc3c(c2C(=O)OC)C(C(=O)OC)CC3)cc1 (stereo unspecified)	none (no result: L3MBTL1 inh, APEX1 inh, WRN helicase inh-1, RECQ1 inh) | WRN helicase inh-2 inactive | TO DNA binding inactive | BLM helicase inh-2 inconclusive
O=C(O)c1cc(NS(=O)(=O)c2cccc3ccccc23)ccc1O	none
O=C(ONc1ccc(N=NC(=O)c2ccccc2O)cc1)c1ccccc1	WRN helicase inh-1 inconclusive, RECQ1 inh inconclusive | WRN helicase inh-2 21.5µM | TO DNA binding 27.1µM | BLM helicase inh-2 13.6µM
Cc1ccc(C2(C)NC(=O)N(CC(=O)Nc3ccccc3N3CCCCC3)C2=O)cc1 (stereo unspecified)	none (no result: BLM helicase inh-1, RECQ1 inh)
CCCCNC(C(=O)Nc1ccc([N+](=O)[O-])cc1Br)c1ccccc1 (stereo unspecified)	WRN helicase inh-1 inconclusive | WRN helicase inh-2 inactive | TO DNA binding inactive | BLM helicase inh-2 inactive
N#C/C(=C\c1ccc(O)c([N+](=O)[O-])c1)c1nc2ccccc2s1	WRN helicase inh-1 32µM | WRN helicase inh-2 24µM | TO DNA binding 22µM | BLM helicase inh-2 24µM
O=C(Nc1ccccc1)c1ccccc1NS(=O)(=O)c1ccc(Cl)s1	none
Oc1ccccc1Oc1ncc(Br)c(N2CCOCC2)n1	none
CSc1nc(-c2cccs2)c(C#N)c(=O)[nH]1	none
Cc1ccc2[nH]c3nc(N/N=C/c4cccc(O)c4)nnc3c2c1	none (no result: RECQ1 inh)
O=[N+]([O-])c1c(Nc2ccc(O)cc2)cc(Cl)c2nonc12	WRN helicase inh-1 inconclusive (no result: L3MBTL1 inh, RECQ1 inh) | WRN helicase inh-2 inconclusive | TO DNA binding 34µM | BLM helicase inh-2 inconclusive
N#C/C(=C\c1ccc(-c2cc(Cl)ccc2Cl)o1)C(=O)Nc1ccccc1C(=O)O	BLM helicase inh-1 11.2µM (no result: L3MBTL1 inh, APEX1 inh, WRN helicase inh-1, RECQ1 inh) | WRN helicase inh-2 17.1µM | TO DNA binding 10.8µM | BLM helicase inh-2 3.04µM
